The source made the active and inactive calls. Rule for the calls: active = hit-call score of the fitted dose curve at least 0.9, where 1 is the maximum; inactive = score below 0.9.
Each compound was assayed against Retinoic acid receptor alpha (Homo sapiens) (UniProt P10276) (assay: ATG_DR5_RAR_CIS: Attagene CIS-FACTORIAL HepG2 Assay for human Retinoic Acid Receptor Alpha (RARE), DR5 submotif (AID 2282934;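 for AC50: reporter responds to endogenous RAR alpha beta and gamma in HepG2 not RARA alone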)). Details: HepG2 Attagene cis-factorial RARE DR5 reporter, mRNA; actives raise or lower the signal.
Chain of Retinoic acid receptor alpha (Homo sapiens) (P10276 whole entry, looked up): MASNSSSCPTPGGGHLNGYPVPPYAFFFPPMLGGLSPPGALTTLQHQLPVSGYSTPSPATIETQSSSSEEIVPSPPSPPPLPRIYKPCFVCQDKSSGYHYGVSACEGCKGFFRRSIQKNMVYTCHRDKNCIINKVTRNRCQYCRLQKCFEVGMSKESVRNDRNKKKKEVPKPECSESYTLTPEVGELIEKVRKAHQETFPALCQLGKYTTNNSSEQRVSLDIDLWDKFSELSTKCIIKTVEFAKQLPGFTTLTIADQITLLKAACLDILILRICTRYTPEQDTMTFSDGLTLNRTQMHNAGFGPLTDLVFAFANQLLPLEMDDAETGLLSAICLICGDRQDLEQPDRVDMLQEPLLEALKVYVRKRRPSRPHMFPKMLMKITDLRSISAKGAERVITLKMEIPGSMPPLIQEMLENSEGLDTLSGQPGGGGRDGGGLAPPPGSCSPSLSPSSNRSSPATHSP
Experimental: ATG_CIS is a cell-based, multiplexed-readout assay that uses HepG2, a human liver cell line, with measurements taken at 24 hours after chemical dosing in a 24-well plate.ATG_DR5_RAR_CIS is one of 52 assay component(s) measured or calculated from the ATG_CIS assay. It is designed to make measurements of mRNA induction, a form of inducible reporter, as detected with fluorescence intensity signals by Reverse transcription polymerase chain reaction (RT-PCR) and Capillary electrophoresis technology.Data from the assay component ATG_DR5_RAR_CIS was analyzed into 1 assay endpoint. This assay endpoint, ATG_DR5_CIS, was analyzed with bidirectional fitting relative to DMSO as the negative control and baseline of activity. Using a type of inducible reporter, measures of mRNA for gain or loss-of-signal activity can be used to understand the reporter gene at the transcription factor-level as they relate to the gene RARA and RARB and RARG. Furthermore, this assay endpoint can be referred to as a primary readout, because this assay has produced multiple assay endpoints where this one serves a reporter gene function. To generalize the intended target to other relatable targets, this assay endpoint is annotated to the nuclear receptor intended target family, where the subfamily is non-steroidal.
Human liver HepG2 cells are transiently transfected with multiple reporter transcription units (MRTUs) in 6-well plates using FuGene 6 reagent (Roche; 3 ml FuGene/1 mg DNA). The MRTU constructs are regulated by a cis-regulating element (promoter). […] A major difference between the CIS and TRANS system is that in CIS activities of endogenous TFs are measured, whereas the TRANS assay evaluates changes in activities of exogenous, chimeric NR-Gal4 proteins. […] At the end of 24 hour incubation, total RNA was isolated using TriZol reagent (Invitrogen). The isolated RNA is then reverse-transcribed using oligo(dT) primer and Mo-MLV reverse transcriptase (Invitrogen) with DNAse I (Ambion) treatment for 30 min. The one-tenth of the produced cDNA was amplified by PCR using Taq DNA polymerase (Invitrogen) and two reporter sequence-specific primers. The PCR products were fluorescently labeled by primer extension with 6-arboxyfluorescein (6-FAM) 5'-labeled reporter sequence-specific primer (2 min at 95 C, 20 s at 68 C and 10 min at 72 C) and these products were digested with 5U of HpaI (New England Biolabs) for 2h at 37 C. The fragments were purified using Qiaquick PCR columns (Qiagen), analyzed on an ABI 3130xL genetic analyzer (Applied Biosystems) with peak positions identified by using a set of X-rhodamine (ROX)-labeled MapMarker1000 molecular weight standards (BioVentures). The raw capillary electrophoresis data was processed using Attagraph software (Attagene).

**Q.** `C=CC(=O)OCC(F)(F)C(F)(F)C(F)(F)C(F)(F)C(F)(F)C(F)(F)C(F)(F)C(F)F` was tested. Which AC50 did it give?
**A.** 36.9 µM (active)

**Q.** `Brc1nc2ccccc2s1` was tested. Which outcome did it give?
**A.** inactive

**Q.** Which outcome does the source give for `CCN(CC)c1ccc2c(c1)Oc1cc(N(CC)CC)ccc1C21OC(=O)c2ccccc21` here?
**A.** inactive

**Q.** Which outcome does the source give for `O=C1OC(=O)c2ccc3c4c(ccc1c24)C(=O)OC3=O` here?
**A.** inactive

**Q.** Which outcome does the source give for `Cc1cc(=O)[nH]c(C(C)C)n1` here?
**A.** inactive

**Q.** For `CCCCOC(=O)C(C)O` (stereo not given), which outcome is on record?
**A.** inactive

**Q.** Which outcome does the source give for `CC(C)OC=O` here?
**A.** inactive

**Q.** `OCC1CCCO1` (stereo not given) was tested. Which outcome did it give?
**A.** inactive

**Q.** Which outcome does the source give for `CCN(CC)c1ccc(C=O)c(O)c1` here?
**A.** inactive

**Q.** How did the AC50 turn out when `CCCCCCCC/C=C\CCCCCCCC(=O)OCC(O)CO` (stereo not given) was run?
**A.** 20.5 µM (active)

**Q.** For `CC(C)(C)c1cc(CCC(=O)NCCCCCCNC(=O)CCc2cc(C(C)(C)C)c(O)c(C(C)(C)C)c2)cc(C(C)(C)C)c1O`, which outcome is on record?
**A.** inactive

**Q.** `CN(C)C(C)(C)CO` was tested. Which outcome did it give?
**A.** inactive

**Q.** How did the outcome turn out when `CC1=CC2C3C=CC(C3)C2C1C` (stereo not given) was run?
**A.** inactive

**Q.** With `CSc1ccc(O)cc1C` as the compound, how does the outcome read?
**A.** inactive

**Q.** Which outcome does the source give for `O=C(Cl)C(F)(F)C(F)(F)C(F)(F)C(F)(F)C(F)(F)C(F)(F)F` here?
**A.** inactive

**Q.** With `O=C(O)CCC(F)(F)C(F)(F)C(F)(F)F` as the compound, how does the outcome read?
**A.** inactive

**Q.** For `Cc1ccc(O)c(-n2nc3ccccc3n2)c1`, which outcome is on record?
**A.** inactive

**Q.** `Cc1ccc([N+](=O)[O-])c(C)c1` was tested. Which outcome did it give?
**A.** inactive

**Q.** Which outcome does the source give for `CCOCN(C(=O)CS(=O)(=O)O)c1c(C)cccc1CC` here?
**A.** inactive

**Q.** For `CC1=CCC2C(=O)OC(=O)C2C1` (stereo not given), which outcome is on record?
**A.** inactive

**Q.** Which outcome does the source give for `O=C=Nc1cccc2c(N=C=O)cccc12` here?
**A.** inactive

**Q.** With `OCC(O)CC(F)(F)C(F)(F)C(F)(F)C(F)(F)F` (stereo not given) as the compound, how does the outcome read?
**A.** inactive

**Q.** `CCC(C)CO` (stereo not given) was tested. Which outcome did it give?
**A.** inactive

**Q.** `Cc1ccc(S(=O)(=O)C(I)I)cc1` was tested. Which AC50 did it give?
**A.** 8.88 µM (active)

**Q.** `Cc1cc(C)c(O)c(C(C)(C)C)c1` was tested. Which outcome did it give?
**A.** inactive

**Q.** `O=C=NCc1cccc(CN=C=O)c1` was tested. Which outcome did it give?
**A.** inactive

**Q.** For `CC(C)=CCCC(C)O` (stereo not given), which outcome is on record?
**A.** inactive

**Q.** `CC(=O)c1ccccc1N` was tested. Which outcome did it give?
**A.** inactive

**Q.** How did the outcome turn out when `C=CC(=O)OCC(F)(F)C(F)(F)C(F)(F)COC(=O)C=C` was run?
**A.** inactive

**Q.** `CCn1c2ccccc2c2ccccc21` was tested. Which AC50 did it give?
**A.** 25.8 µM (active)

**Q.** Which AC50 does the source give for `CCc1cc(Cc2cc(CC)c(N)c(CC)c2)cc(CC)c1N` here?
**A.** 2.96 µM (active)

**Q.** Which outcome does the source give for `O=C(Cl)C(F)(F)C(F)(F)C(F)(F)C(F)(F)C(F)(F)C(F)(F)C(F)(F)F` here?
**A.** inactive

**Q.** Which outcome does the source give for `C[Si](Cl)(Cl)CCC(F)(F)C(F)(F)C(F)(F)C(F)(F)C(F)(F)C(F)(F)F` here?
**A.** inactive

**Q.** How did the AC50 turn out when `COCCOCCC[Si](C)(O[Si](C)(C)C)O[Si](C)(C)C` was run?
**A.** 8.84 µM (active)

**Q.** For `O=C(Cl)c1ccc(Cl)cc1Cl`, which outcome is on record?
**A.** inactive

**Q.** How did the outcome turn out when `OCC(F)(F)C(F)(F)C(F)(F)CO` was run?
**A.** inactive

**Q.** Which outcome does the source give for `COCCC(=O)OC` here?
**A.** inactive

**Q.** `NCC(F)(F)C(F)(F)C(F)(F)C(F)(F)C(F)(F)C(F)(F)C(F)(F)C(F)(F)F` was tested. Which outcome did it give?
**A.** inactive

**Q.** For `O=c1cccc[nH]1`, which outcome is on record?
**A.** inactive

**Q.** With `OCCCC(F)(F)C(F)(F)C(F)(F)C(F)(F)C(F)(F)C(F)(F)C(F)(F)C(F)(F)F` as the compound, how does the AC50 read?
**A.** 22 µM (active)

Source: PubChem BioAssay (EPA / NIEHS)
